Inconclusive results are not listed. Unmarked numbers belong to inactive results. The source made the active and inactive calls. Unless noted, the call rests on the fitted dose curve.

This passage reports outcome and Potency results from PubChem BioAssay (Tox21).

Assay [1] is described as follows: qHTS assay to identify small molecule antagonists of the peroxisome proliferator-activated receptor delta (PPARd) signaling pathway - cell viability counter screen (AID 743213; active means well fitted curve in the direction sought with a large enough effect in the repeat runs; an effect the other way counts as inactive or inconclusive; further: nearly all actives have a fitted effect of over 50% in size). In a few lines:
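HEK293H cells with the PPARd UAS-bla reporter, co-treated 17 h at 37 C with compounds and L165041 (300 nM final), were lysed with CellTiter-Glo. Luminescence indicated viable cell content.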
A general note: qHTS replaces the single test concentration by a dilution series.

The target in assay [2] is Bile acid receptor (Homo sapiens) (UniProt Q96RI1). The assay can be described thus: qHTS assay to identify small molecule antagonists of the farnesoid-X-receptor (FXR) signaling pathway (AID 743217; active means well fitted inhibition curve with a large enough effect in the signal ratio in the repeat runs, not every such curve was filed as active; the % refers to the signal ratio). In a few lines: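 FXR-UAS-bla HEK 293T cells (beta-lactamase reporter) given compound plus chenodeoxycholic acid (50 uM final), 16 h at 37C. LiveBLAzer B/G FRET substrate added for 2 h at room temperature; fluorescence read.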

Assay [3] is described as follows: qHTS assay to identify small molecule agonists of the farnesoid-X-receptor (FXR) signaling pathway - cell viability counter screen (AID 743218; active means well fitted curve in the direction sought with a large enough effect in the repeat runs; an effect the other way counts as inactive or inconclusive; further: nearly all actives have a fitted effect of over 45% in size). In short, it runs like this:
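FXR-UAS-bla HEK 293T cells exposed to compounds for 16 h at 37C. Cytotoxicity read in the same wells by CellTiter-Glo luminescence after 30 min at room temperature, following the beta-lactamase FRET read.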

Assay [4] deals with Bile acid receptor (Homo sapiens) (UniProt Q96RI1). The assay can be described thus: qHTS assay to identify small molecule agonists of the farnesoid-X-receptor (FXR) signaling pathway (AID 743220; active means well fitted activation curve with a large enough effect in the signal ratio in the repeat runs, not every such curve was filed as active; the % refers to the signal ratio). In a few lines: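 Beta-lactamase reporter under UAS control in GeneBLAzer FXR HEK 293T cells (5000/well) measured with LiveBLAzer FRET substrate after 2 h at room temperature. Compound exposure lasted 16 h at 37C.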

Assay [5] is described as follows: qHTS assay to identify small molecule antagonists of the farnesoid-X-receptor (FXR) signaling pathway - cell viability counter screen (AID 743221; active means well fitted cell-killing curve with a large enough effect in the repeat runs, not every such curve was filed as active; further: nearly all actives have a fitted effect of over 50% in size). In a few lines: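 Quantitative HTS of the Tox21 10K library run in parallel with the beta-lactamase reporter read. HEK 293T cells carrying a UAS-driven bla reporter got compound and 50 uM CDCA (final) for 16 h; ATP-based luminescence followed.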

Assay [6] has as its target Vitamin D3 receptor (Homo sapiens) (UniProt P11473). The assay can be described thus: qHTS assay to identify small molecule agonists of the vitamin D receptor (VDR) signaling pathway (AID 743222). In a few lines:
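VDR-bla cells plated 4 h at 37 C, then exposed to compounds for 16 h at 37 C. Beta-lactamase reporter activity measured by fluorescence after 2 h room-temperature loading with LiveBLAzer B/G FRET substrate.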

Assay [7] is described as follows: qHTS assay to identify small molecule agonists of the vitamin D receptor (VDR) signaling pathway - cell viability counter screen (AID 743224; active means well fitted curve in the direction sought with a large enough effect in the repeat runs; an effect the other way counts as inactive or inconclusive; further: series mostly up to about 63 µM; nearly all actives have a fitted effect of over 50% in size). In short, it runs like this:
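VDR-bla cells, 4 h after plating, exposed to compounds for 16 h at 37C; viability then read in the same wells as CellTiter-Glo luminescence after 30 min at room temperature, following the bla FRET read.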

Assay [8] in a line: qHTS assay to identify small molecule antagonists of the vitamin D receptor (VDR) signaling pathway - cell viability counter screen (AID 743225; active means well fitted curve in the direction sought with a large enough effect in the repeat runs; an effect the other way counts as inactive or inconclusive; further: nearly all actives have a fitted effect of over 50% in size). In a few lines:
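Cells (VDR-UAS-bla HEK 293T) are plated, rested 4 h at 37C, dosed with compound and 3 nM final 1-alpha,25-dihydroxy vitamin D3, and incubated 16 h. Viability is taken from CellTiter-Glo luminescence in the reporter wells.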

Assay [9] is described as follows: qHTS assay to identify small molecule agonists of the NFkB signaling pathway (AID 1159509; active means well fitted curve in the direction sought with a large enough effect in the signal ratio in the repeat runs, not every such curve was filed as active; the % refers to the signal ratio; further: series mostly up to about 61 µM). In a few lines: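 After overnight attachment, reporter cells received test compounds, DMSO or positive controls and were incubated 5 hr at 37 C. FRET substrate was then added for 1.5 hr at room temperature before dual-emission fluorescence reading.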
Assay [10] in a line: qHTS assay to identify small molecule agonists of the NFkB signaling pathway - cell viability counter screen (AID 1159515). Further: series mostly up to about 61 µM; nearly all actives have a fitted effect of over 55% in size. In a few lines: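 NFkB-bla ME-180 cells, 2,000/well, plated overnight at 37 C; compound added for 5 hr at 37 C. Viability read in the same wells as the bla reporter, by CellTiter-Glo luminescence after 30 min at room temperature.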
The nature of assay [11]: qHTS assay to identify small molecule agonists of the endoplasmic reticulum stress response signaling pathway (AID 1159516; active means well fitted activation curve with a large enough effect in the signal ratio in the repeat runs, not every such curve was filed as active; the % refers to the signal ratio). In a few lines: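 CellSensor ESRE-bla HeLa cells, 1,500 per well, plated overnight, then exposed to compounds for 5 hr at 37 C. Beta-lactamase reporter read with LiveBLAzer B/G FRET substrate after 2 hr at room temperature, 405 nm excitation, 460 and 530 nm emission.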

A short description of assay [12]: qHTS assay to identify small molecule agonists of the endoplasmic reticulum stress response signaling pathway - cell viability counter screen (AID 1159517). Further: nearly all actives have a fitted effect of over 50% in size. Further: potency means the concentration at half of the fitted maximal effect. In short, it runs like this:
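Luminescence readout: CellTiter-Glo, 30 min RT, same wells as the ESRE-bla reporter read. HeLa ESRE-bla, 1,500 cells/well, o/n 37 C; cpd 5 hr 37 C/5% CO2.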

Assay [13] addresses Nuclear receptor ROR-gamma (Homo sapiens) (UniProt P51449). The assay can be described thus: qHTS assay to identify small molecule antagonists of the retinoid-related orphan receptor gamma (ROR-gamma) signaling pathway (AID 1159521; active means well fitted curve in the direction sought with a large enough effect in the repeat runs; an effect the other way counts as inactive or inconclusive). In a few lines:
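RORγ antagonism is scored from reduced reporter luminescence in Tet-on CHO cells. Induction used 1 uM final doxycycline hyclate for 16 h at 37 C, following a 2 h compound exposure.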

Assay [14] can be described thus: qHTS assay to identify small molecule agonists of the AP-1 signaling pathway - cell viability counter screen (AID 1159525). Further: nearly all actives have a fitted effect of over 55% in size. In short, it runs like this: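 ME-180 AP-1-bla, 2500 cells/well, Opti-MEM + 0.5% dialyzed FBS; overnight 37 °C; cpd 15-pt titration, 5 h 37 °C; CellTiter-Glo 30 min RT; luminescence read; normalised to TOAB and DMSO controls.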
A short description of assay [15]: qHTS assay to identify small molecule agonists of the AP-1 signaling pathway (AID 1159526).
Assay [16] concerns the target Retinoic acid receptor RXR-alpha (Homo sapiens) (UniProt P19793). The assay is described as follows: qHTS assay to identify small molecule agonists of the RXR signaling pathway (AID 1159527). Further: nearly all actives have a fitted effect of over 35% in size. In short, it runs like this: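 qHTS of the Tox21 10K library in GeneBLAzer RXR-alpha HEK 293T cells carrying a beta-lactamase reporter […]; 16 hr treatment, 9-cis retinoic acid as agonist control, FRET read-out.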

In assay [17] the target is Peroxisome proliferator-activated receptor delta (Homo sapiens) (UniProt Q03181). The assay can be described thus: qHTS assay to identify small molecule agonists of the peroxisome proliferator-activated receptor delta (PPARd) signaling pathway (AID 743212). In a few lines:
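GeneBLAzer PPARd UAS-bla HEK293H cells (beta-lactamase reporter under UAS control), plated and rested 5 h at 37 C, then exposed to compounds in DMSO at 37 C; LiveBLAzer B/G FRET substrate added, 2 h room temperature, fluorescence read.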

Assay [18] has the same target. The assay is described as follows: qHTS assay to identify small molecule antagonists of the peroxisome proliferator-activated receptor delta (PPARd) signaling pathway (AID 743215; active means well fitted inhibition curve with a large enough effect in the signal ratio in the repeat runs, not every such curve was filed as active; the % refers to the signal ratio;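 further: cells stimulated with agonist L165041 at 300 nM final during compound exposure; series mostly up to about 62 µM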). In a few lines: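 PPARd-bla HEK293H cells (UAS-bla reporter) preincubated 5 h, then given compound plus 300 nM final L165041 agonist for 17 h at 37 C. Beta-lactamase activity read by LiveBLAzer B/G FRET substrate fluorescence after 2 h at room temperature.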

Assay [19] addresses Vitamin D3 receptor (Homo sapiens) (UniProt P11473). The assay can be described thus: qHTS assay to identify small molecule antagonists of the vitamin D receptor (VDR) signaling pathway (AID 743223; active means well fitted inhibition curve with a large enough effect in the signal ratio in the repeat runs, not every such curve was filed as active; the % refers to the signal ratio). In short, it runs like this: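 Fluorescence from LiveBLAzer B/G FRET substrate, read after 2 h at room temperature, reflects beta-lactamase reporter activity in VDR-bla cells treated 16 h at 37C with compounds and agonist 1alpha,25-dihydroxyvitamin D3 (3 nM final).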

A short description of assay [20]: qHTS assay to identify small molecule antagonists of the retinoid-related orphan receptor gamma (ROR-gamma) signaling pathway - cell viability counter screen (AID 1159520; active means well fitted curve in the direction sought with a large enough effect in the repeat runs; an effect the other way counts as inactive or inconclusive; further: nearly all actives have a fitted effect of over 50% in size). In short, it runs like this: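 Tet-on ROR gamma CHO cells (1,000/well) were plated 4 hr, given compounds in DMSO for 2 hr at 37 C, then induced with 1 uM final doxycycline for 16 hr. Viability was read as ATP by CellTiter-Glo luminescence after 30 min.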

Chain of Bile acid receptor (Homo sapiens) (Q96RI1 whole entry, looked up): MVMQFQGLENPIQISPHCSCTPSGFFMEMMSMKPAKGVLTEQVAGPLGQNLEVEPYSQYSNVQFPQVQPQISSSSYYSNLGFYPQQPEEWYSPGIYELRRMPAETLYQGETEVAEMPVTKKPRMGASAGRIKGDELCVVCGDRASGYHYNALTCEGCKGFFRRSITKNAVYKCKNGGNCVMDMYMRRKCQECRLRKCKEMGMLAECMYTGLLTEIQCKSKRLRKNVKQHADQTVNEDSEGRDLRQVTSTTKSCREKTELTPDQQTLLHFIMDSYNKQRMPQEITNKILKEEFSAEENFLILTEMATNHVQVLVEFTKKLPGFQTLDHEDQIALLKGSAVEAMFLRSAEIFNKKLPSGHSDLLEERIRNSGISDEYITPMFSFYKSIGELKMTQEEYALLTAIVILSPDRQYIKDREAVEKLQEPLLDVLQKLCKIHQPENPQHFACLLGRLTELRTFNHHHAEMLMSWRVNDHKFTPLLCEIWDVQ
Chain of Peroxisome proliferator-activated receptor delta (Homo sapiens) (Q03181 whole entry, looked up): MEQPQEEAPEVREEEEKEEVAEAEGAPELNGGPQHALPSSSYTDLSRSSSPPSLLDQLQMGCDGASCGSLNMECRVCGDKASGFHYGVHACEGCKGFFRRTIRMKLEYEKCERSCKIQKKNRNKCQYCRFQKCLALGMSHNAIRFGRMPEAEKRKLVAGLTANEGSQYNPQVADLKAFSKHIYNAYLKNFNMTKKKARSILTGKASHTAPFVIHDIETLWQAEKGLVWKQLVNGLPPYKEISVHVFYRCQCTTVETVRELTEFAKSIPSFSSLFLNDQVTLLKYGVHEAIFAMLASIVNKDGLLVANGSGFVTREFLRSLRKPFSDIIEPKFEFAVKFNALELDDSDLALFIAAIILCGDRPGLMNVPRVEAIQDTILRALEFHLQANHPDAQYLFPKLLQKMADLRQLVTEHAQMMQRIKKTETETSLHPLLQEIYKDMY
Chain of Vitamin D3 receptor (Homo sapiens) (P11473 whole entry, looked up): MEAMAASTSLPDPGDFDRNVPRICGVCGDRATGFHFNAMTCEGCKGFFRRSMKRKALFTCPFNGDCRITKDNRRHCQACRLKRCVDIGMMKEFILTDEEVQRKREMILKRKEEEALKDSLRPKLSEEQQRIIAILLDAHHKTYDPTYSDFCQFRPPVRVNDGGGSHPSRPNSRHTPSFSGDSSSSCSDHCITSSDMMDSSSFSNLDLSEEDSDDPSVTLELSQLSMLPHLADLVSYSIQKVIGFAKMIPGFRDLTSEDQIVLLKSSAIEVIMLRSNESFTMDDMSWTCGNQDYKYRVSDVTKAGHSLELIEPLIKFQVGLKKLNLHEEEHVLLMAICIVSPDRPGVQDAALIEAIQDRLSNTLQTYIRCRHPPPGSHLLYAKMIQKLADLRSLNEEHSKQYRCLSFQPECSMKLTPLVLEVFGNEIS
Chain of Retinoic acid receptor RXR-alpha (Homo sapiens) (P19793 whole entry, looked up): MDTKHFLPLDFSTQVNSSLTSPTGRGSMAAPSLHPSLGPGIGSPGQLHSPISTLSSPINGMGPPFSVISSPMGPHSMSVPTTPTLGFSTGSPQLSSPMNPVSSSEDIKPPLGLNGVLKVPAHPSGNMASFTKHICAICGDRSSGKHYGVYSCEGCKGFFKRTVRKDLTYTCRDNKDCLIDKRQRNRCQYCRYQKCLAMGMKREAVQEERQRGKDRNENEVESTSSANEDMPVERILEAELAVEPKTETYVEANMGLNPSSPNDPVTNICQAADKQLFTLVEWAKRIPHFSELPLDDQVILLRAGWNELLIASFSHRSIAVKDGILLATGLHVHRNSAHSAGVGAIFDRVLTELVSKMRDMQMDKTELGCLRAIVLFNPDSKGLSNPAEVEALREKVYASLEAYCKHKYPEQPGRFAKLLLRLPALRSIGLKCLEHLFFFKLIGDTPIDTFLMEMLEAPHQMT

Regarding `ClCCOCOCCCl`, the compound was classed as inactive in [1], in [4], in assay [5], in [6], in [8] and in [9]. In addition, the call in [10], in assay [11] and in [15] was inactive. The Potency entry in assay [2], in assay [3], in assay [7], in [12], in assay [13] and in [14] was “inactive” throughout. In addition, in [16], the Potency entry was “inactive”.
On to `Cc1coc2c1CCC(C)C2` (stereo unspecified), for which the outcome in [17], in assay [1], in assay [18], in assay [5], in assay [6] and in [8] was inactive. The compound was called inactive in assay [9], in assay [10], in [11] and in assay [15]. Besides, the Potency entry in [3], in assay [7], in [12], in [14] and in assay [16] was “inactive” throughout.
`CCNc1nc(NC(C)C)nc(OC)n1`: the result in [17], in [1], in [18], in assay [4], in [5] and in [6] was inactive. The compound was classed as inactive in [19], in assay [8], in [9], in assay [10], in assay [11] and in assay [15]. Moreover, the Potency entry in [2], in [3], in assay [7], in assay [12], in assay [13] and in assay [14] was “inactive” throughout.
On to `O=[N+]([O-])c1ccc(CBr)cc1`, for which the compound was classed as inactive in [17], in [5], in [8], in assay [9], in assay [10] and in assay [11]. Moreover, in [15], the call was inactive. Moreover, the Potency result in assay [3], in [7], in assay [13] and in assay [14] was “inactive” each time. Moreover, in [12], the Potency is 27.2 µM (active).
Take `CC(C)(C)OC(=O)c1ncn2c1[C@@H]1CCCN1C(=O)c1c(Br)cccc1-2`: the outcome in assay [1], in assay [5], in assay [19], in assay [8], in assay [9] and in assay [10] was inactive. Besides, the compound was classed as inactive in assay [11] and in assay [15]. Moreover, the Potency entry in assay [3], in assay [12], in [13] and in assay [14] was “inactive” each time.
Regarding `COc1cc2c(cc1OC)[C@@]13CCN4CC5=CCO[C@H]6CC(=O)N2[C@H]1[C@H]6[C@H]5C[C@H]43`, the outcome in assay [1], in assay [5], in assay [6], in [8], in assay [9] and in [10] was inactive. Also, the compound was classed as inactive in assay [11] and in assay [15]. The Potency result in [3], in assay [7], in [12], in assay [13] and in [14] was “inactive” throughout.
On to `CC(N)=S`, for which the outcome in [17], in [1], in assay [18], in [4], in assay [5] and in [6] was inactive. The result in assay [9], in [10], in [11] and in assay [15] was inactive. Besides, the Potency result in assay [2], in assay [3], in assay [12], in [13], in assay [14] and in assay [16] was “inactive” throughout.
As to `CCOP(=S)(Oc1cnc(C(C)(C)C)nc1)OC(C)C` (stereo unspecified), the call in assay [17], in [18], in assay [5], in [6], in assay [19] and in assay [8] was inactive. For the same compound, the result in assay [9], in [10] and in [11] was inactive. In addition, the Potency entry in assay [3], in [12], in assay [20], in assay [14] and in [16] was “inactive” in each case.
